Assay results taken from PubChem BioAssay AID652115 (Broad Institute, 2013).
About 3,800 (1.2%) of roughly 330,000 compounds were called active. Cut-off read from the data, not from the text of the source: active = inhibition above about 15%; inconclusive = no clear call, values can overlap the other calls; inactive = below that. Only a selection was taken, and actives are over-represented in it overall.

The compounds below were run against NAD-dependent protein deacylase sirtuin-5, mitochondrial (Homo sapiens) (UniProt Q9NXA8) (assay: blockers of sirtuin-5 deacylase activity – biochemical, fluorescence imaging, single point, set 5, primary screen (AID 652115)). Conditions: Purified SirT5, succinyl-peptide AMC, trypsin-coupled fluorescence; at 15 µM; active compounds read high.
Sequence of NAD-dependent protein deacylase sirtuin-5, mitochondrial (Homo sapiens) (Q9NXA8 whole entry, looked up): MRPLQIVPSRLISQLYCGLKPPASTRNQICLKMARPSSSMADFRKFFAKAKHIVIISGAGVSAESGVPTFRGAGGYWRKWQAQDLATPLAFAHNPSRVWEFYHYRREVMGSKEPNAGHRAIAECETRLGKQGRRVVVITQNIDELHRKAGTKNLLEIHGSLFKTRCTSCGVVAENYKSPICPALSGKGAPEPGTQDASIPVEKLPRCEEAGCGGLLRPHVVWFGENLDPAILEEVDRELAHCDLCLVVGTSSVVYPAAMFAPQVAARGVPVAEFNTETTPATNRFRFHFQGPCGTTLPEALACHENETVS

SMILES | inhibition
Cc1ccccc1NC(=O)CN1C(=O)N/C(=C\c2cccn2-c2cccc(C(=O)O)c2)C1=O | 18.5% (active)
COc1cccc(C#Cc2cnc3c(c2)C(=O)N([C@H](C)CO)C[C@@H](C)[C@@H](CN(C)C(=O)C2CCC2)O3)c1 | 0.234% (inactive)
CO[C@@H]1CN(C)C(=O)c2ccc(NC(=O)Nc3cc(F)ccc3F)cc2OC[C@@H](C)N(C)C[C@@H]1C | 4.44% (inactive)
CC(C)(C)OC(=O)Nc1ccc([C@@H](NC(=O)OC(C)(C)C)C(=O)OC(C)(C)C)cc1 | 4.38% (inactive)
O=C(C[C@H]1CC[C@H]2[C@@H](COC[C@@H](O)CN2Cc2cccc(C(F)(F)F)c2)O1)NCc1ccncc1 | 2.67% (inactive)
C[C@@H]1CN([C@H](C)CO)S(=O)(=O)c2ccc(C#CCC3CCCC3)cc2O[C@H]1CN(C)Cc1ccc(C(=O)O)cc1 | 15.8% (active)
O=C(Nc1ccccc1F)N1C[C@@H]2[C@H](c3ccccc31)[C@@H](CO)N2C(=O)Nc1ccccc1 | -0.735% (inactive)
COCC(=O)N(C)C[C@H]1Oc2cc(C#C[C@@H](C)O)ccc2S(=O)(=O)N([C@H](C)CO)C[C@H]1C | -5.34% (inactive)
O=C(CN1CCOCC1)N[C@@H]1CC[C@@H](CCNC(=O)C2CCCCC2)O[C@@H]1CO | 7.91% (inactive)
COc1cccc(OCC(=O)Nc2ccccc2C(N)=O)c1 | 29.5% (active)
C[C@@H]1CN([C@@H](C)CO)C(=O)c2cccc(NC(=O)Nc3ccc(F)cc3)c2O[C@H]1CN(C)Cc1ccc(-c2ccccc2)cc1 | -1.08% (inactive)
O=C(C[C@H]1C[C@H]2c3cc(NC(=O)NC4CCCC4)ccc3O[C@H]2[C@H](CO)O1)NCCc1ccccc1 | -4.04% (inactive)
C[C@H]1CN([C@@H](C)CO)S(=O)(=O)c2ccc(C#Cc3ccccc3)cc2O[C@H]1CN(C)S(=O)(=O)c1cn(C)cn1 | 2.56% (inactive)
Cn1cnc(CCNC(=O)C[C@@H]2CC[C@@H]3[C@H](COC[C@@H](O)CN3C(=O)Nc3ccccc3)O2)c1 | 15.8% (active)
O=C(Nc1cc(F)ccc1F)N[C@H]1CC[C@@H](CCn2cc(C3CCCC3)nn2)O[C@@H]1CO | -0.428% (inactive)
COc1ccc(-c2ocnc2C(=O)Nc2ccc3c(c2)CCC3)cc1 | 22.1% (active)
C[C@H]1CCCCO[C@@H](CN(C)C(=O)C2CCCCC2)[C@@H](C)CN([C@@H](C)CO)C(=O)c2cc(NS(=O)(=O)c3cccs3)ccc2O1 | 8.81% (inactive)
COc1ccc(CN(C)C[C@H]2Oc3c(NS(=O)(=O)c4ccc(Cl)cc4)cccc3C(=O)N([C@H](C)CO)C[C@H]2C)cc1 | -3.94% (inactive)
O=C(C[C@@H]1CC[C@H]2[C@@H](COC[C@@H](O)CN2C(=O)Nc2ccc(F)cc2)O1)NCC1CC1 | 2.85% (inactive)
O=C1/C(=C/c2ccc3c(c2)OCO3)CCC/C1=C\c1ccc2c(c1)OCO2 | 15.2% (active)
CO[C@@H]1CN(C)C(=O)c2ccc(NC(=O)C3CCCCC3)cc2OC[C@@H](C)N(Cc2nccs2)C[C@@H]1C | 3.01% (inactive)
CN(C)C(CNC(=O)c1cc2ccccc2o1)c1ccccc1 (stereo unspecified) | -2.25% (inactive)
Cc1ccc(C(=O)COC(=O)CCN2C(=O)C3C4CCC(C4)C3C2=O)cc1C (stereo unspecified) | -2.42% (inactive)

SMILES | inhibition
COc1ccc2c3c(n(C)c2c1)[C@H](CO)N(S(=O)(=O)c1ccc(C)cc1)CC31CN(C(=O)c2ccccn2)C1 | 1.96% (inactive)
CN(CCO)c1ccc(/C=N/Nc2nncc3ccccc23)cc1 | 25% (active)
Cc1csc(NC(=O)c2ccc(-c3ccc(Cl)cc3Cl)o2)n1 | -0.507% (inactive)
COc1ccc2c3c(n(C)c2c1)[C@@H](CO)N(C(=O)CN1CCOCC1)CC31CCN(C(=O)C2CC2)CC1 | -4.96% (inactive)
COc1ccc(Cl)cc1NC(=O)COC(=O)c1ccc(Br)o1 | 21% (active)
CO[C@@H](CN(C)C(=O)c1cnccn1)[C@@H](C)CN([C@@H](C)CO)S(=O)(=O)c1ccc(F)cc1 | 3.39% (inactive)
COc1cc(/C=C2\C(=N)N3N=C(CC(=O)N4CCOCC4)SC3=NC2=O)cc(OC)c1OC | -5.1% (inactive)
C[C@H]1CCCCO[C@H](CN(C)C(=O)Nc2ccccc2)[C@@H](C)CN([C@@H](C)CO)C(=O)c2cc(NC(=O)Nc3ccc4c(c3)OCO4)ccc2O1 | 11.6% (inactive)
CCOC(=O)Cc1ncccc1C(=O)Nc1ccc(OC(F)(F)F)cc1 | -0.166% (inactive)
C[C@H]1CN([C@@H](C)CO)C(=O)Cc2cc(NC(=O)Nc3ccc4c(c3)OCO4)ccc2O[C@H]1CN(C)CC1CC1 | -1.18% (inactive)
CN(c1ccccc1)S(=O)(=O)c1ccc(C(=O)NCCc2ccccc2)cc1 | -1.73% (inactive)
C[C@@H]1CN([C@@H](C)CO)C(=O)c2cccc(NC(=O)c3cnccn3)c2O[C@H]1CN(C)Cc1ccc(C(=O)O)cc1 | -1.49% (inactive)
COC(=O)C[C@@H]1C[C@@H]2c3cc(NC(=O)NC4CCCC4)ccc3O[C@@H]2[C@@H](CO)O1 | -3% (inactive)
O=C(N/N=C/c1ccco1)c1ccc(NC(=O)C2CC2)cc1 | 0.297% (inactive)
O=C(NC(c1ccc(Cl)cc1)c1cnccn1)C1CCN(Cc2ccc(Cl)cc2)CC1 (stereo unspecified) | 18.2% (active)
Cc1ccc(SCCC(=O)NCc2ccccn2)cc1 | -1.1% (inactive)
C[C@H](CO)N1C[C@H](C)[C@@H](CN(C)C(=O)NC2CCCCC2)Oc2c(NC(=O)Nc3ccc(F)cc3)cccc2C1=O | 103% (active)
Cc1noc(C)c1NC(=O)N[C@@H]1CC[C@H](CC(=O)Nc2ccccc2)O[C@H]1CO | 5.15% (inactive)
C[C@@H]1CN([C@H](C)CO)C(=O)Cc2cc(NC(=O)CCC(F)(F)F)ccc2O[C@@H]1CN(C)Cc1ccncc1 | -3.99% (inactive)
Cc1ccc(NC(=O)Cn2c(C)csc2=O)cc1 | 4.07% (inactive)
Cc1ccc(C(=O)OCC(=O)N2CCCCCC2)cc1S(=O)(=O)N1CCOCC1 | 1.4% (inactive)
C[C@@H]1CN([C@H](C)CO)C(=O)c2cc(C#CCC3CCCC3)cnc2O[C@H]1CN(C)Cc1ccccn1 | -6.11% (inactive)
C[C@@H]1CN([C@H](C)CO)C(=O)c2cc(NS(=O)(=O)c3cccs3)ccc2O[C@@H]1CN(C)Cc1ccc(C(F)(F)F)cc1 | 2.33% (inactive)
